HCV inh = inhibitors of hepatitis C virus infection; 3.4% of 340,000 active; Potency, µM (top dose mostly 41.8 µM), hits mostly inhibitors; Huh7.5.1 HCVcc-Cre infection, luciferase reporter, 44 h
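Antiviral activity was scored by luciferase reporter output from cells infected with HCVcc-Cre (~0.5 moi) in presence of compound, 44 h infection period, cells seeded 1,000/well 4 h prior.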
HCMV inh = human cytomegalovirus inhibition | HFF cells, HCMV-luciferase reporter, 72 h; hits give low values | activity change, negative = inhibition, % at 57.5 µM | 4.5% of 410,000 active; in the data active = activity change below about -60%; inconclusive = no clear call, values can overlap the other calls; inactive = above about -39%
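Two-dose cell screen: HFF monolayers treated with compounds and infected with luciferase-expressing HCMV at 1 PFU/cell, 72 h at 37C, then lysed for luciferase measurement.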
FMDV inh = blocks foot and mouth disease virus | 1.2% of 410,000 active | Potency, µM (titrated, usually from 57.9 µM), hits mostly inhibitors | FMDV antiviral cell-based qHTS | AID 1159524; calls by dose curve; tested in HEK293T cells; note: read-out not given here; nearly all actives have a fitted effect of over 45% in size
Sm TGR block = blocks Schistosoma mansoni thioredoxin glutathione reductase; 3% of 360,000 active; Q962Y6; purified TGR, DTNB reduction, TNB absorbance 405 nm; Potency, µM (top dose mostly 114 µM), most hits filed as inhibitors; note: nearly all actives have a fitted effect of over 60% in size
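Kinetic colorimetric format: TGR-catalysed, NADPH-driven DTNB reduction monitored via TNB absorbance. Enzyme dispensed at 20 nM; compound exposure 15 min at room temperature before reaction start.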
Vaccinia mCherry = inhibitors of vaccinia virus infection (mCherry reporter signal) | Vaccinia virus mCherry reporter infection, fluorescence | Potency, µM (doses to about 36.5 µM), usual class: inhibitors | 0.63% of 310,000 active | AID 720579; calls by dose curve; tested in A549 cells; note: nearly all actives have a fitted effect of over 35% in size
Vaccinia Venus = vaccinia inhibition (Venus reporter); 0.46% of 330,000 active; Potency, µM (doses to about 36.5 µM), hits mostly inhibitors; Vaccinia virus Venus reporter expression, fluorescence; calls by dose curve; tested in A549 cells; note: nearly all actives have a fitted effect of over 30% in size
Numbers stand for hits; . = inactive; ? = inconclusive; / = no result given; ! = not confirmed by another sample; [ ] = another dose, or the depositor's remark. This is a sample that favours compounds with a hit; in the whole collection about 9.3% have one here. Unless noted, calls come from the whole dose curve; as a rule, active = well fitted curve in the direction sought with a large enough effect; inconclusive = small, poorly fitted or top-dose-only effect, or another doubt; inactive = no such curve, though single readings can be large; an effect the other way counts as inactive or inconclusive.

SMILES	HCV inh	HCMV inh	FMDV inh	Sm TGR block	Vaccinia mCherry	Vaccinia Venus
COc1cc2c3c(c1)C(C)CC(C)(C)N3C(=O)C2=O (configuration not stated)	.	.	.	.	.	.
Cc1cccc2cc(C#N)c(SCc3nnc(-c4ccccc4[N+](=O)[O-])o3)nc12	.	?	.	.	.	.
Cc1cc(C)cc(-n2c3ccc(NC(=O)Cc4cccc5ccccc45)cc3c(=O)n2C)c1	/	-71	.	/	.	.
CC(CNC(=O)c1cc(COc2ccc3ncccc3c2)on1)c1ccccc1 (configuration not stated)	?	-76	?	.	.	.
COc1ccc(/C=N/NC(=O)CCSc2nc3ccccc3s2)cc1	3.55µM	.	.	.	/	/
Cc1ccccc1NC(=O)CS(=O)(=O)c1cn(CC(=O)N2CCOCC2)c2ccccc12	.	.	.	.	/	/
Cc1ccc(/C=N/Nc2nncn2N)cc1	.	.	.	.	10µM	10µM
CC(=O)N1N=C(c2c(-c3ccccc3)c3cc(Br)ccc3[nH]c2=O)CC1c1ccco1 (configuration not stated)	?	?	?	13µM	/	/
COc1cc(CN2CCC(C(=O)N3CCC(C)CC3)CC2)cc(Br)c1O	.	.	.	.	/	/
CC[N+]12CCC(CC1)C(=C(c1ccccc1)c1ccccc1)C2	.	-61	.	.	.	.
COc1ccc2[nH]c(=O)c(CN(CCN3CCCC3)C(=O)Nc3ccccc3Cl)cc2c1	.	-88.5	.	.	/	.
COc1ccc(OCCNC(=S)Nc2cccc3ccccc23)cc1	?	-83.8	.	.	/	/
Cc1nc2c(c(=O)n1CCC1=CCCCC1)c1nc3ccccc3nc1n2/N=C/c1ccco1	?	.	.	11µM	/	.
Cc1ccsc1/C=N/NC(=O)c1cccs1	.	.	.	.	.	.
C=CCC(Nc1ccccc1)C12C=CC(O1)C(C(=O)OC)=C2C(=O)OC (configuration not stated)	.	.	?	6.3µM	.[1.46 µM]	.
CCOC(=O)c1ccc(NC(=S)NNC(C)(C)C)cc1	.	-74	.	?	/	/
Oc1c(I)cc(I)c2cccnc12	.[8.37 µM]	-100	.	?	.	?
O=C(CSc1nnc(NC(=O)c2ccco2)s1)Nc1ccccc1Br	.	.	.	.	.	.
Cc1cc(C)c(CN2CCC(n3nccc3NC(=O)C3CCCC3)CC2)cc1C	?	.	.	.	/	/
CC1CC(NC2=NCCS2)CC(C)(C)C1 (configuration not stated)	.	-66	.	.	.	.
CCC(=O)Nc1nnc(S(=O)(=O)N2CCCC2)s1	.	.	.	.	.	.
C#CC[N+](C)(C)C(C#Cc1ccccc1)CC=C (configuration not stated)	.	-89	.	.	.	.
COc1ccccc1NC(=O)C(C)OC(=O)CN1C(=O)C2CC=CCC2C1=O (configuration not stated)	.	.	.	.	.	.
COc1ccc(N2C(=O)CCSC23C(=O)N(Cc2ccc(F)cc2)c2ccccc23)cc1Cl (configuration not stated)	/	.	.	.	?	?
CS(=O)(=O)N1CCCC(C(=O)Nc2ccc(Br)cc2F)C1 (configuration not stated)	.	.	.	.	.	.
SMILES	HCV inh	HCMV inh	FMDV inh	Sm TGR block	Vaccinia mCherry	Vaccinia Venus
Cc1ccc(C)n1-c1c(C(=O)NCC(C)c2ccccc2)sc2ncccc12 (configuration not stated)	/	.	.	.	.	.
CC(=O)Nc1nnc(SCC(=O)NCc2ccc3c(c2)OCO3)s1	.	.	.	.	/	/
O=C(CNC(=O)c1ccccc1Cl)N/N=C/C=C/c1ccccc1	.	.	.	.	.	.
CCC(=O)NC(c1cc(Cl)c2ccccc2c1O)C(C)C (configuration not stated)	/	.	.	.	/	/
COc1ccc(CCNC(=O)/C=C/c2ccco2)cc1	.	.	.	10µM	/	/
COc1cccc(OCc2cc(C(=O)N3CCC(C(O)C(C)C)CC3)no2)c1 (configuration not stated)	.	.	.	.	/	/
CCCCCCn1cnc2c(c1=O)c1nc3ccccc3nc1n2/N=C/c1ccco1	.	.	.	14µM	/	.
Cc1ccc(NC(=S)Nc2ccc(OC(F)F)c(Cl)c2)cc1Cl	?	-88.7	.	.	.	?
COc1ccc(C2=NS(=O)(=O)N(C)C(C(=O)Nc3cc(OC)c(OC)c(OC)c3)=C2)cc1	?	?	.	.	.	.
